Source: PubChem BioAssay (several laboratories)
HIF-2a inh = inhibitors of HIF-2a; 786-0 RCC cells HIF-2a reporter, luciferase luminescence, overnight; inhibition, % at 18.8 µM; 0.72% of 360,000 active; AID 624352;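 active means inhibition of the luminescence signal of 40% or more relative to plate controls, in a single-dose primary screen at 18.75 µM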
Peg3 promoter = Peg3 promoter activity inhibition; inhibition, % at 20 µM; 1.7% of 360,000 active; HeLa PEG-Prom luciferase reporter, luminescence, overnight;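 active means inhibition of at least 50% at 20 µM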
Shn3 inh set2 = Schnurri-3 reporter inhibition in Clone20 osteoblasts. Clone20 osteoblast Shn3 3'UTR firefly luciferase, 24 h. inhibition, % at 12.5 µM. 0.52% of 360,000 active;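 active means mean inhibition of at least 75% with every replicate also reaching 75%; inconclusive means mean inhibition at least 75% but some replicate below; inactive means mean inhibition below 75%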;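 further: 0% = median of neutral control wells and 100% = pilot-screen positive control compound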
KKLEB cytotox = reduces viability of KKLEB cystic fibrosis airway cells | KKLEB CF airway cells viability, ATPlite luminescence, overnight; stronger effect = lower value; cells stimulated with P. aeruginosa culture filtrate | activity change (cytotoxicity), % at 5 µM | 0.36% of 360,000 active;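 active means corrected activity change at or below -50% at 5 µM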
LMP1 NFkB inh = Epstein-Barr LMP1 NF-kappaB reporter inhibition | LMP1-induced NF-kappaB luciferase reporter cells, luminescence | inhibition, % at 12.5 µM | 0.69% of 350,000 active | AID 504558; in the data active means inhibition above about 41%; inconclusive means no clear call, values can overlap the other calls;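 further: 0% = neutral control wells and 100% = reference inhibitor control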
CF NFkB block = blocks PAF-induced NF-kB reporter in cystic fibrosis cells; AID 588850; 0.86% of 360,000 active; KKLEB NF-kB-GFP reporter, GFP fluorescence overnight; inhibition, % at 5 µM;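 active means at least 50% inhibition at 5 µM, scaled per plate between neutral and stimulator controls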;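 further: PAF is a Pseudomonas aeruginosa culture filtrate used as stimulus; plate controls were PAF-stimulated DMSO wells for no effect and unstimulated DMSO wells for full effect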
Mdm2 MdmX conf = confirmation of inhibitors of human Mdm2/MdmX interaction, set 2. shares compounds with HIF-2a inh. inhibition, % at 8 µM. 99% of 740 active. SaOS-2 split-luciferase Mdm2/MdmX complementation, luminescence. AID 504601;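 active means mean inhibition of the luminescence signal across two replicates at or above 26 percent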
HIF-2a conf = confirmation of HIF-2a inhibitors; shares compounds with HIF-2a inh; 786-0 RCC cells, HIF-2a luciferase reporter luminescence, overnight; inhibition, % at 18.8 µM; 56% of 1,800 active; AID 651580;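 active means mean inhibition across four replicates of at least 40 percent at the single tested concentration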
HIF-1a counter = inhibits HIF-1a reporter, a counter-screen for HIF-2a inhibitors | shares compounds with HIF-2a inh | MiaPaCa-2 HIF-1a luciferase reporter, desferoxamine, overnight | inhibition, % at 18.8 µM | 72% of 1,800 active;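 active means mean inhibition of the reporter signal across four replicates at the single tested dose of 50% or more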
Active calls of the source: *; ? = inconclusive; . = not tested or not shown. In the library only some 2.9% were active in any assay of this set; here they are far more common.

SMILES	HIF-2a inh	Peg3 promoter	Shn3 inh set2	KKLEB cytotox	LMP1 NFkB inh	CF NFkB block	Mdm2 MdmX conf	HIF-2a conf	HIF-1a counter
COc1ccc(OC)c2sc(NC(=O)CCS(=O)(=O)c3ccccc3)nc12	90.1*	43.9	17.0	-55.4*	7.1	49.8	.	-31.0	56.5*
CCOc1ccc(-c2nc(S(=O)(=O)c3ccccc3)c(N3CCC(C(N)=O)CC3)o2)cc1	6.4	4.3	13.5	19.3	-4.2	-22.4	.	.	.
Cc1cc(C(=O)NNC(=O)CN2C(=O)NC(C)(c3ccccc3)C2=O)c(C)o1 (stereo unspecified)	12.9	13.1	-1.1	2.6	-4.3	-2.5	.	.	.
CN(C(=S)NC(=O)c1ccccc1)C1CCCCC1	50.2*	28.8	-8.3	-11.5	0.6	-20.7	.	-0.1	12.9
CSc1nnc(-c2sc3cc(C(F)(F)F)cnc3c2-c2ccccc2)n1C	41.4*	27.4	7.5	-3.4	7.7	15.6	.	11.5	54.6*
COc1ccc2[nH]c3c(c2c1)CCN1C(=O)C(CC(=O)NCCc2ccccn2)C[C@H](C(=O)N(C(C)C)C(C)C)[C@@]31C (stereo partly specified)	2.4	-1.5	-6.1	-0.4	-5.4	12.4	.	.	.
COc1ccc(/C=C2\SC(=O)N(CCCC(=O)Nc3ccc(C(=O)O)cc3)C2=O)cc1	84.5*	43.7	73.9	4.8	49.9*	10.5	.	97.0*	90.6*
CCN(CC)CCNC(=O)c1cc2c(-c3ccc(Cl)cc3)nn(C)c2s1	58.5*	88.4*	-13.0	-13.0	-249.4	-40.9	.	15.0	88.5*
COc1cc(C2CC(c3cccs3)=NN2C(=O)CCl)ccc1OC(F)F (stereo unspecified)	38.5	109.0*	56.8	-88.4*	0.1	104.2*	103.0*	.	.
CCN(CC)CCCN=C1N[C@@H](c2cccc(F)c2)C(C(=O)OC)=C(C)N1Cc1ccccc1	8.1	96.9*	-6.6	-13.4	-22.9	15.8	102.2*	.	.
Cc1ccc(C2=NN(C(=O)CCl)C(c3cccs3)C2)o1 (stereo unspecified)	83.9*	60.1*	9.2	-21.2	35.1	46.0	101.0*	2.0	50.6*
CC(C)(C)c1ccc(C(O)CCCN2CCC(C(O)(c3ccccc3)c3ccccc3)CC2)cc1 (stereo unspecified)	96.9*	95.5*	97.1*	-15.0	-6.9	13.5	.	-1.0	107.7*
C=CC(=O)Nc1ccc(Nc2nc(NC3CCC(N(C)C)CC3)nc3c2ncn3C(C)C)cc1 (stereo unspecified)	75.6*	107.1*	94.4*	-73.5*	79.1*	94.0*	103.0*	.	.
CCN(CC)S(=O)(=O)c1ccc(N/N=C/c2ccc(O)cc2)nc1	12.0	2.6	13.1	-0.7	7.8	-10.9	.	.	.
Cc1c(C(=O)NCC2CCCO2)oc2ccc(S(=O)(=O)N3CC(C)CC(C)C3)cc12 (stereo unspecified)	39.3*	27.1	16.3	-6.3	6.7	-19.3	.	7.7	57.2*
Cc1ccc(-c2cc(C(=O)N3CCN(c4ccc(F)cc4)CC3)c3ccccc3n2)o1	-83.7	-25.0	-64.8	-5.6	-0.1	-0.9	.	.	.
Cc1nn(C(C)C(=O)O)c(=O)c2ccccc12 (stereo unspecified)	11.8	13.6	-23.8	1.7	1.2	3.1	.	.	.
COCCN(C(=O)COC(=O)CNC(=O)c1ccc(C)cc1)c1c(N)n(Cc2ccccc2)c(=O)[nH]c1=O	15.0	-4.3	8.5	7.9	1.3	-14.0	.	.	.
CCc1ccc(-c2nc(CSCC(=O)NCCCN3CCCC3=O)c(C)o2)cc1	44.9*	13.5	14.6	-11.1	3.4	0.2	.	-4.8	16.3
CCCCC(=O)NC(c1ccc(Cl)cc1Cl)c1ccc2cccnc2c1O (stereo unspecified)	-46.2	54.1*	93.2*	-8.1	68.7*	-27.5	84.7*	.	.
COC(=O)COc1ccc(/C=N/NC(=O)c2ccc(N(Cc3ccccc3)S(C)(=O)=O)cc2)cc1	64.4*	4.4	14.8	-9.7	-1.6	-4.4	.	18.5	-2.8
